In PubChem BioAssay AID1053143 (Broad Institute, 2014) one finds activity change, negative = cytotoxicity data, which are given here for 64 molecules.

Hit rate of the full screen: of about 3,400 compounds, about 120 (3.5%) were called active. How the calls were made is not given here. Not all results are given here. Results with a measured potency or affinity are listed apart.

A short description of this test: HepG2 cell cytotoxicity, dose response, cytotoxicity control, ATP luminescence, cherry-pick, activator set 2 (AID 1053143). To be noted: HepG2 viability, CellTiter-Glo ATP luminescence, 72 h; series mostly up to 26 µM.
Take `Fc1cccc(CSc2ccc(-c3ccco3)nn2)c1`: the activity change, negative = cytotoxicity result is “inactive”.

Take `CC(SCc1ccccc1)C(=O)Nc1ccccc1` (centres undefined): the activity change, negative = cytotoxicity entry is “inactive”.

For the molecule `COc1cccc(/C=C/c2ccccn2)c1O`, the activity change, negative = cytotoxicity entry was “inactive”.

Turning to `COc1c(OC(C)=O)ccc(/C=C/c2ccc3cccc(OC)c3n2)c1[N+](=O)[O-]`, the activity change, negative = cytotoxicity entry was “inactive”.

For `CCOC(=O)c1cc(OCC)c2c(ccc3ccccc32)n1`, the activity change, negative = cytotoxicity entry is “inactive”.

As for `COc1cccc(/C=C/c2ccc3cccc(O)c3n2)c1OC`, the activity change, negative = cytotoxicity result was “inactive”.

In the case of `COc1ccc(-c2csc(NC(=O)CC(C)C)n2)cc1`, the activity change, negative = cytotoxicity result is “inactive”.

`COc1ccccc1N1CCN(/N=C\c2ccc(C)o2)CC1`: the activity change, negative = cytotoxicity result was “inactive”.

As for `COc1ccc(CCNC2CC(=O)N(CCc3ccccc3)C2=O)cc1OC` (centres undefined), the activity change, negative = cytotoxicity entry is “inactive”.

`O=[N+]([O-])c1ccc(Nc2nccc(Cl)n2)cc1`: the activity change, negative = cytotoxicity result was “inactive”.

Consider `COc1ccc(Nc2nc(N)nc(CSc3nccn3C)n2)cc1`, for which the activity change, negative = cytotoxicity result is “inactive”.

Regarding `COc1ccc2cc(-c3cccnc3)ncc2c1`, the activity change, negative = cytotoxicity result was “inactive”.

Regarding `COc1ccc(Nc2ccc3ccccc3c2)cc1`, the activity change, negative = cytotoxicity result was “inactive”.

As to `COc1ccc(NC(=O)Nc2cc(C)ccn2)cc1`, the activity change, negative = cytotoxicity entry was “inactive”.

Turning to `Clc1nc(Nc2ccccc2)nc(Nc2ccccc2)n1`, the activity change, negative = cytotoxicity result is “inactive”.

In the case of `O=C(c1ccc(Cl)c([N+](=O)[O-])c1)N(Cc1ccc(Cl)cc1)C1CCS(=O)(=O)C1` (centres undefined), the activity change, negative = cytotoxicity entry was “inactive”.

For `Cn1nnc(NC(=O)C(c2ccccc2)c2ccccc2)n1`, the activity change, negative = cytotoxicity entry was “inactive”.

In the case of `O=C(CNC(=O)c1ccccc1)OCC(=O)N1N=C(c2ccc(Cl)cc2)CC1c1ccco1` (centres undefined), the activity change, negative = cytotoxicity result was “inactive”.

For the molecule `C#CCNC(=O)/C=C/c1ccc(OC)cc1`, the activity change, negative = cytotoxicity entry was “inactive”.

Regarding `Cc1nc2ccc(NC(=O)c3ccc(Cl)s3)cc2s1`, the activity change, negative = cytotoxicity result was “inactive”.

Regarding `C=CCOc1ccc2c(OC)c3ccoc3nc2c1OC`, the activity change, negative = cytotoxicity entry is “inactive”.

`CCCC(=O)N(C)c1nnc(-c2ccc(OC)cc2)s1`: the activity change, negative = cytotoxicity entry is “inactive”.

Consider `COc1ccc(C)cc1NC(=O)C1CCCN1S(=O)(=O)c1ccccc1F` (centres undefined), for which the activity change, negative = cytotoxicity result is “inactive”.

For `Cn1cccc1C(=O)OCC(=O)c1cc2ccccc2o1`, the activity change, negative = cytotoxicity result was “inactive”.

`COc1cc(Cl)ccc1OCc1cc(C(=O)N2C[C@@H]3CCC[C@H]2C3)no1`: the activity change, negative = cytotoxicity result was “inactive”.

Consider `O=C(/C=C/c1ccco1)Nc1nc(-c2ccccc2)cs1`, for which the activity change, negative = cytotoxicity result is “inactive”.

As to `Nc1cc(-c2ccc(Cl)cc2)nn1-c1ccccc1`, the activity change, negative = cytotoxicity result is “inactive”.

On to `Cc1occc1C(=O)O/N=C(\N)c1ccc(Cl)cc1`, for which the activity change, negative = cytotoxicity entry was “inactive”.

On to `O=C(Nc1nc2ccccc2s1)c1ccc(F)cc1`, for which the activity change, negative = cytotoxicity entry was “inactive”.

On to `O=C(Nc1nc(=O)c2ccccc2s1)c1ccccc1`, for which the activity change, negative = cytotoxicity result is “inactive”.

Take `O=C(c1ccccc1)c1cnc(-c2ccc(Cl)cc2)s1`: the activity change, negative = cytotoxicity result was “inactive”.

For the molecule `CCCC(=O)N/C(N)=N/c1nc2ccccc2o1`, the activity change, negative = cytotoxicity result is “inactive”.

Regarding `Cc1nc(Nc2ccccc2)sc1C(=O)c1ccccc1`, the activity change, negative = cytotoxicity entry is “inactive”.

Regarding `Nc1nc(Nc2ccccc2F)sc1C(=O)c1ccccc1`, the activity change, negative = cytotoxicity entry is “inactive”.

On to `Cc1ccc(Nc2ncccc2C(N)=O)cc1[N+](=O)[O-]`, for which the activity change, negative = cytotoxicity entry was “inactive”.

In the case of `CCOC(=O)c1ccc(N2Cc3ccccc3C2=NC(=O)c2ccncc2)cc1`, the activity change, negative = cytotoxicity result was “inactive”.

On to `Cc1ccc(Nc2nc3ccccc3o2)cc1F`, for which the activity change, negative = cytotoxicity result was “inactive”.

Take `O=c1sc2ccccc2n1CCCOc1ccccc1`: the activity change, negative = cytotoxicity entry is “inactive”.

As for `Cn1c(-c2ccc([N+](=O)[O-])cc2)nc2ccccc21`, the activity change, negative = cytotoxicity entry is “inactive”.

Turning to `Cc1ccc(OCCn2cnc3ccccc3c2=O)c([N+](=O)[O-])c1`, the activity change, negative = cytotoxicity result was “inactive”.

With `Fc1cccc(-c2ncc(-c3ccccc3)o2)c1`, the activity change, negative = cytotoxicity entry was “inactive”.

Regarding `O=C(Nc1nc2c(ccc3ccccc32)s1)c1ccco1`, the activity change, negative = cytotoxicity entry was “inactive”.

Regarding `Cc1cc2sc(NC(=O)c3ccco3)nc2cc1Cl`, the activity change, negative = cytotoxicity entry was “inactive”.

Turning to `O=C(Nc1cc(-c2ccccc2)cs1)c1ccco1`, the activity change, negative = cytotoxicity entry was “inactive”.

Regarding `O=C(Nc1nc2ccc([N+](=O)[O-])cc2s1)c1ccco1`, the activity change, negative = cytotoxicity result was “inactive”.

Consider `Cc1cc(NC(=O)c2ccccc2)sc1C`, for which the activity change, negative = cytotoxicity entry was “inactive”.

Take `CCOC(=O)c1ccc2nc(NC(C)=O)sc2c1`: the activity change, negative = cytotoxicity result is “inactive”.

For `CCOc1ccc(NC(=O)Cc2ccccc2)cc1`, the activity change, negative = cytotoxicity entry was “inactive”.

For the molecule `COC(=O)c1sc2nc3c(cc2c1N)CCCC3`, the activity change, negative = cytotoxicity result is “inactive”.

Take `CC(C)c1ccc(NC(=O)c2cccc(Br)c2)cc1`: the activity change, negative = cytotoxicity entry is “inactive”.

For the molecule `COc1cc(/C=N/NC(=O)CNC(=O)c2ccccc2)ccc1OC(=O)c1cccs1`, the activity change, negative = cytotoxicity entry was “inactive”.

With `O=C(Nc1nc2ccc(Cl)cc2s1)C1CC1`, the activity change, negative = cytotoxicity entry was “inactive”.

Regarding `CCC1CCCCN1S(=O)(=O)c1ccc(NC(=O)C2CC(=O)N(C(C)(C)C)C2)cc1` (centres undefined), the activity change, negative = cytotoxicity entry was “inactive”.

`O=c1[nH]c2ccccc2nc1CCc1ccccc1`: the activity change, negative = cytotoxicity entry was “inactive”.

On to `COc1cc(OC)cc(C(=O)NCC(=O)Nc2ccc(C)c(Cl)c2)c1`, for which the activity change, negative = cytotoxicity entry was “inactive”.

In the case of `Cc1cc(N2CCCCC2)nc2ccc(NC(=O)CCC(=O)NCCC(C)C)cc12`, the activity change, negative = cytotoxicity entry was “inactive”.

Regarding `CCn1ccc(C(=O)Nc2ccc(Cl)cn2)n1`, the activity change, negative = cytotoxicity result was “inactive”.

For `O=C1c2ccccc2-c2nc3ccccc3cc21`, the activity change, negative = cytotoxicity entry is “inactive”.

Consider `c1ccc2c(c1)Cc1cc3ccccc3nc1-2`, for which the activity change, negative = cytotoxicity entry is “inactive”.

For `CC(C)Sc1ccc(C(=O)Nc2ccc(F)cc2F)cn1`, the activity change, negative = cytotoxicity entry is “inactive”.

On to `CCC(C)Sc1ccc(-c2nc3ccc(Cl)cn3c2NCc2ccccc2)cc1` (centres undefined), for which the activity change, negative = cytotoxicity result is “inactive”.

For `CN(Cc1ccsc1)C(=O)CCc1nnc(CCCc2ccccc2)o1`, the activity change, negative = cytotoxicity entry was “inactive”.

As for `O=C(Nc1ccccn1)C(=O)Nc1ccccn1`, the activity change, negative = cytotoxicity entry was “inactive”.

For the molecule `Cc1n[nH]c(=O)nc1N/N=C/c1ccco1`, the activity change, negative = cytotoxicity entry was “inactive”.
